Assay outcomes (PubChem)
An excerpt weighted towards active compounds, which were near 19% of everything screened.
Shiga inhibitor = blocks Shiga toxin action in Vero cells. actives 9.2% (n = 290,000). Vero cells, Shiga toxin protein synthesis inhibition reporter. inhibition, % at 38.7 µM; in the data active = inhibition mostly above about 28%, no sharp cut-off; inactive = mostly below about 43%; also: 0% is about no effect
Cycloheximide cs = affects cycloheximide protein synthesis inhibition readout, counter-screen | cell reporter, cycloheximide protein synthesis inhibition counterscreen | max response, % | actives 12% (n = 300,000); in the data active = max response mostly above about 13%, no sharp cut-off; inactive = mostly below about 14%; also: read at 38.3 µM for the half of the compounds with a filed dose; 0% is about no effect
Pf growth 48h = P. falciparum growth inhibition at 48 hours (one generation); actives 5.9% (n = 310,000); Potency, µM (highest dose often 28.7 µM), for inactives: at the highest dose activity change, negative = inhibition, actives largely listed as inhibitors; AID 504832; P. falciparum luciferase growth in erythrocytes, 48 h; also: potency is read from the fitted curve at half-maximal effect; % is scaled to controls: 0 for no effect and ±100 for the full control effect
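In quantitative HTS format, infected erythrocytes bearing luciferase-reporter parasites were treated for a single generation at 37 C. Luminescence after adding detection reagent served as the growth measure.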
Pf growth 96h = P. falciparum growth inhibition at 96 hours; actives 6.9% (n = 320,000); P. falciparum luciferase reporter growth, 96 h; AID 504834; Potency, µM (doses to about 28.7 µM), inactives show at the highest dose activity change, negative = inhibition, actives largely listed as inhibitors; also: potency is read from the fitted curve at half-maximal effect; % is scaled to controls: 0 for no effect and ±100 for the full control effect
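Readout is luminescence from an integrated firefly luciferase in P. falciparum. Red cells, 2% hematocrit and 0.05% parasitemia final, were cultured with compound through two parasite generations (96 hours) at 37 C, 5% CO2.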
LASV entry inh = Lassa virus entry inhibition. Lassa virus pseudotype entry inhibition, cell reporter. Potency, µM (top dose mostly 37.9 µM), inactives show at the top dose activity change, negative = inhibition, usual class: inhibitors. actives 1.2% (n = 300,000). AID 540256; calls by dose curve; tested in HEK293 cells; also: potency is read from the fitted curve at half-maximal effect; % is scaled to controls: 0 for no effect and ±100 for the full control effect; nearly all actives have a fitted effect of over 50% in size
MARV entry inh = inhibitors of Marburg virus binding or cell entry | Marburg virus pseudotyped entry inhibition, cell reporter | Potency, µM (top dose mostly 37.8 µM), inactives show top-dose activity change, negative = inhibition, hits mostly inhibitors | actives 1.8% (n = 300,000) | AID 540276; calls by dose curve; tested in HEK293 cells; also: potency is read from the fitted curve at half-maximal effect; % is scaled to controls: 0 for no effect and ±100 for the full control effect
* marks the source's active call; other numbers are inactive results; ? = inconclusive; / = not tested or not shown; + = active, no number; ! = not active in a repeat; [ ] = dose if it differs, or a comment. Unless noted, calls follow the shape of the dose curve; as a rule, active = well fitted inhibition curve with a large enough effect; inconclusive = small, poorly fitted or top-dose-only effect, or another doubt; inactive = no such curve, though single readings can be large or run the other way.

SMILES	Shiga inhibitor	Cycloheximide cs	Pf growth 48h	Pf growth 96h	LASV entry inh	MARV entry inh
COCC(C)NC(=O)/C=C/c1ccc(OC)cc1 (stereo not given)	36	19*	89%	-4%	/	/
CC1CC(=O)Nc2ccccc2N1C(=O)CN1CCN(C=O)CC1 (stereo not given)	21	-4	9%	?	8%	-29%[46.1 µM]
CCCCCCN1C=CC(=C2C(=O)c3ccccc3C2=O)C=C1	46*	37*	-17%	137%	/	/
Cc1[nH]c2ccccc2c1/C=N/NC(=O)c1cccc(S(=O)(=O)Nc2cccc(C(F)(F)F)c2)c1	22	-3	-11%	-4%	/	/
COc1c(-c2ccc(O)c(O)c2)oc2cc(O)cc(O)c2c1=O	13	+	8%	-2%	/	/
O=C(Nc1cccc(S(=O)(=O)N2CCCCC2)c1)c1ccccn1	26	27*	2%	-27%	5%	-3%[46.1 µM]
CCCn1c(/C=N/Nc2nc3ccccc3[nH]2)nc2ccccc21	46*	49*	1.9µM*	4.1µM*	13µM*	?
CCN1CCN(c2nc(C)nc3c2sc(=S)n3C)CC1	-7	-3	-29%	3.7µM*	9%	-11%
Cc1c(/C=N\NC(=O)C2(C)CC2(Cl)Cl)cnn1C (stereo not given)	14	0	4%	16%	-1%	?
CCCOc1cc(N)ccc1C(=O)OCCN(CC)CC	/	/	15%	0.72µM*!	/	/
CC(=O)c1cccc(NC(=O)CN2CCN(Cc3ccccc3)CC2)c1	-5	-4	-21%	?	?	6%
COc1ccc(NC(=O)C2CCCN2c2ccc(OC)c(OC)c2)cc1OC (stereo not given)	-17	-4	10µM*	1%	-18%	-9%[46.1 µM]
CCOC(=S)SCC(=O)Nc1nc(-c2ccccc2)cs1	14	1	?	?	?	?
O=C(CN1C(=O)c2ccccc2S1(=O)=O)NCCSCc1c(F)cccc1Cl	-18	-1	11%	29%	2%	7%[46.1 µM]
Cc1nonc1N1CCN(Cc2cn[nH]c2-c2ccc3c(c2)OCO3)CC1	1	-1	-2%	?	15%[46.1 µM]	10%[46.1 µM]
CCN(CC)c1ccc(/C=N/Nc2ccc(C)cc2)c(O)c1	24	10	-4%	?	5%	14%
O=C(COC(=O)/C=C/c1ccc([N+](=O)[O-])cc1)Nc1ccc(F)cc1	/	/	-14%	-20%	/	/
O=C(Cc1cccc2ccccc12)Nc1ccccc1C(=O)O	52	15	/	61%	?	15µM*
O=C(CSc1nc2ccccc2[nH]1)c1ccc2c(c1)OCO2	91*	57*	-90%	?	2%	5%
COc1ccc(C(=O)CSc2nc(C)cc(C)c2C(=O)Nc2ccccc2C)cc1	/	/	/	/	-5%[46.1 µM]	2%[46.1 µM]
C=CCNC(=O)c1scc2c1CCCC2	52	16*	2%	-6%	1%	24%
O=C(c1ccccc1F)N(Cc1ccc(F)cc1)C1CCS(=O)(=O)C1 (stereo not given)	2	1	-4%	/	26%	-8%
Cc1ccc(NC(=O)C2CCCN(S(=O)(=O)c3c(C)noc3C)C2)c(Br)c1 (stereo not given)	-6	-9	-4%	5.9µM*	/	/
CCCc1nc(SCC(=O)c2ccc(OC)cc2)c2ccccc2n1	-3	-1	?	37%	-19%[46.1 µM]	?
CCOC(=O)c1ccc(NC(=O)c2cc3ccccc3o2)cc1	41*	32*	?	?	6%	-27%
Cc1c([N+](=O)[O-])nnn1-c1cc(Cl)cc(Cl)c1	15	3	13%	16%	4%[46.1 µM]	?
O=C(NCc1cccnc1)c1ccc(S(=O)(=O)Nc2ccccc2)cc1	/	/	-30%	-5%	-1%	-18%
O=C(c1cc(-c2ccc(Cl)cc2Cl)on1)N1CCOCC1	59	25*	169%	-13%	?	?
O=C(/C=C/c1ccc([N+](=O)[O-])cc1)NNC(=O)C1CC1	-13	5	27%	50%	-2%	12%
COc1ccc(CCNC(=O)CSc2cn(Cc3cccc(C)c3)c3ccccc23)cc1OC	-5	-4	?	9.3µM*	?	?
